Laboratory results from publication PMC7862700, “An all-to-all approach to the identification of sequence-specific readers for epigenetic DNA modifications on cytosine”.

Key:
Assay in all cases: DAPPL (digital affinity profiling via proximity ligation, sequencing); 10 mM Tris-HCl pH 7.5, 50 mM NaCl, 1 mM DTT, 4% glycerol, room temperature, 30 min; GST-TFs on glutathione beads, 16-mer random dsDNA library, 0.1% formaldehyde crosslink after washing; high values mean tight binding
Conditions in all cases: protein: recombinant; tags: N-terminal GST; dsDNA, one strand shown
[1] = target: T1, FLI1 (Homo sapiens, UniProt Q01543 1-452)
T1 sequence: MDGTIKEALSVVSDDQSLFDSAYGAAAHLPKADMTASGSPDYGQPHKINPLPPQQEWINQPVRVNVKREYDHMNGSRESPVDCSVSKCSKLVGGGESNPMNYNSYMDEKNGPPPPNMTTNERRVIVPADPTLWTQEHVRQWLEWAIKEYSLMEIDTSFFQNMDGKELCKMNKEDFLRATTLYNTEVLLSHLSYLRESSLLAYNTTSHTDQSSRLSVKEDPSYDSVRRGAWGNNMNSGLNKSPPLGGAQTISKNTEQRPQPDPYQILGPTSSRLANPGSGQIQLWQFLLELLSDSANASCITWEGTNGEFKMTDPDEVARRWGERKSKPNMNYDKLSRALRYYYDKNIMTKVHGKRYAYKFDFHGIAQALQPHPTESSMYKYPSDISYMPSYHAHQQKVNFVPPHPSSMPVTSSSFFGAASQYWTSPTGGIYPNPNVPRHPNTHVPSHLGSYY
Outline: (§1)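 Human transcription factors were made in yeast as GST fusions, captured on glutathione beads and barcoded with DNA. With a tag-only sample included, the pool was incubated with 200 nmole of a random double-stranded 16-mer DNA library in Tris/NaCl/DTT/glycerol buffer at room temperature for 30 min, then crosslinked with 0.1% formaldehyde after washing, ligated by proximity, amplified and sequenced. For binding signal, each hexamer's read frequency for a factor is divided by its frequency for the tag-only sample.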

[2] = target: T2, ELK1 (Homo sapiens, UniProt P19419 1-428)
T2 sequence: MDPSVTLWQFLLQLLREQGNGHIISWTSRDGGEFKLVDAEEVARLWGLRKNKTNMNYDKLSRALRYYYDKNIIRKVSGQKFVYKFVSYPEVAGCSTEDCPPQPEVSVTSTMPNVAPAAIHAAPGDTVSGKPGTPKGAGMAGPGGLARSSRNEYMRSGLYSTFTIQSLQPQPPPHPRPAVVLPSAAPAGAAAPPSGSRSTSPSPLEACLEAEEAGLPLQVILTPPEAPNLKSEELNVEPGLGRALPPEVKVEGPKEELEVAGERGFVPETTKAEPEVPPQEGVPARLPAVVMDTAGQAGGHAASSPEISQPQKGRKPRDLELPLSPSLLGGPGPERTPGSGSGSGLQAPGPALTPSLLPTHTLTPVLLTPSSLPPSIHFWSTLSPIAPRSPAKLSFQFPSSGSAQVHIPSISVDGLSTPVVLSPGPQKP
Outline: as §1

[3] = target: T3, GABPA (Homo sapiens, UniProt Q06546 1-454)
T3 sequence: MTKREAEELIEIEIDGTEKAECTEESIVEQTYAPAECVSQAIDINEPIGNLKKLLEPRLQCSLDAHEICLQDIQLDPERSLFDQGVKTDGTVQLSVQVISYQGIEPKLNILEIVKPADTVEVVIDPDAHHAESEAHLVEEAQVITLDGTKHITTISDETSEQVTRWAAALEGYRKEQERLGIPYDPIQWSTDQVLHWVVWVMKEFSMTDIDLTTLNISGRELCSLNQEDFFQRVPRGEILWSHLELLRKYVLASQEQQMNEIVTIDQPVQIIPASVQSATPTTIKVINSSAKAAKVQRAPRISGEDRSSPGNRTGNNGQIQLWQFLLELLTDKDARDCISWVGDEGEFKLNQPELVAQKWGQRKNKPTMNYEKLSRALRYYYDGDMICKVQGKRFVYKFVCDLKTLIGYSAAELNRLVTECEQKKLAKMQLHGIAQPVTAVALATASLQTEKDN
Outline: as §1

[4] = target: T4, ERG (Homo sapiens, UniProt P11308 1-479)
T4 sequence: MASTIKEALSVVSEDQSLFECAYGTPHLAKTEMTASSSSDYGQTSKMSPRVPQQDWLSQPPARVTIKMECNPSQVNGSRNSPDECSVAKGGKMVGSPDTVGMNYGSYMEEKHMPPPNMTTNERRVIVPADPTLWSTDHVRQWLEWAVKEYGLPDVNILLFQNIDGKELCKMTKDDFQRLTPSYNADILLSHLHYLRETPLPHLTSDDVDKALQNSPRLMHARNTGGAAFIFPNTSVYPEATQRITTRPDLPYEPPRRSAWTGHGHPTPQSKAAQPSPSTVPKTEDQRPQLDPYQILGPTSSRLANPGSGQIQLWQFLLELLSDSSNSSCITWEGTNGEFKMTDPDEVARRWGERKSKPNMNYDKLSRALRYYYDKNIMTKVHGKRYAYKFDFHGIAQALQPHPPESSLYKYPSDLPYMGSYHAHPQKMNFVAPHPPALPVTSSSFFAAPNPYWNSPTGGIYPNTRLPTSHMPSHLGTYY
Outline: as §1

[5] = target: ELF1 (Homo sapiens, UniProt P32519 1-619)
Outline: as §1

[6] = target: T5, EHF (Homo sapiens, UniProt Q9NZC4 1-300)
T5 sequence: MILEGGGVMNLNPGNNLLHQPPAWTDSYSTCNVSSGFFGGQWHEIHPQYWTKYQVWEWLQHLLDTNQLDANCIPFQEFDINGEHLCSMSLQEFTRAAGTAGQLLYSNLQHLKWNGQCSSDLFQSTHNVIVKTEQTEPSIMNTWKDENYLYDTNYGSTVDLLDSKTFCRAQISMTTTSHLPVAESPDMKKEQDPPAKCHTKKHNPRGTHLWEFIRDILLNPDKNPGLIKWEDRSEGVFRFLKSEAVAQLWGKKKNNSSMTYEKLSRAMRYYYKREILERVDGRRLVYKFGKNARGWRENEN
Outline: as §1

[7] = target: SPI1 (Homo sapiens, UniProt P17947 1-270)
Outline: as §1

[8] = target: SPIB (Homo sapiens, UniProt Q01892 1-262)
Outline: as §1

[9] = target: T6, ELK3 (Homo sapiens, UniProt P41970 1-407)
T6 sequence: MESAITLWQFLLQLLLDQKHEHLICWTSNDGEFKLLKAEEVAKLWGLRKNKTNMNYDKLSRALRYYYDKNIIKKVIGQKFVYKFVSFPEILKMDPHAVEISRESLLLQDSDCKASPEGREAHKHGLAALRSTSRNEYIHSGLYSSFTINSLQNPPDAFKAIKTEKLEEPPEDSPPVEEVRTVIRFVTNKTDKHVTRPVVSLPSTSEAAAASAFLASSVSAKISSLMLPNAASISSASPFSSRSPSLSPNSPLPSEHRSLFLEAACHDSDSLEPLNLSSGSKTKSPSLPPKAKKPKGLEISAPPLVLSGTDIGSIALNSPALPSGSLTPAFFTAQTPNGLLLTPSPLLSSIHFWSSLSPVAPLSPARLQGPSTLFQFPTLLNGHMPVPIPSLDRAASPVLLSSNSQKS
Outline: as §1

[10] = target: T7, FEV (Homo sapiens, UniProt Q99581 1-238)
T7 sequence: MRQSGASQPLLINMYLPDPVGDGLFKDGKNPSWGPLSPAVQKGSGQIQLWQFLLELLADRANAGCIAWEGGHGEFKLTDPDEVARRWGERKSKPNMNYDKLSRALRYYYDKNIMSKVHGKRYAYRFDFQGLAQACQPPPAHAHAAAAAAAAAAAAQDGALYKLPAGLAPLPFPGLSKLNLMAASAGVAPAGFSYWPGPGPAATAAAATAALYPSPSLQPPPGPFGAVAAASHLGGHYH
Outline: as §1

[11] = target: ETV5 (Homo sapiens, UniProt P41161 1-510)
Outline: as §1

[12] = target: T8, SPIC (Homo sapiens, UniProt Q8N5J4 1-248)
T8 sequence: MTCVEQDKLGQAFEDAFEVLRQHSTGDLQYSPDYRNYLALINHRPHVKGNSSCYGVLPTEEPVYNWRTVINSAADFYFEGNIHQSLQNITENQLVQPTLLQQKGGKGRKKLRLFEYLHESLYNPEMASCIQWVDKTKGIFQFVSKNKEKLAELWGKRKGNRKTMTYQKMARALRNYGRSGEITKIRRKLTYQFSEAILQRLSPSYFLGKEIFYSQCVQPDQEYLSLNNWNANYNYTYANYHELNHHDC
Outline: as §1

[13] = target: ELF4 (Homo sapiens, UniProt Q99607 1-663)
Outline: as §1

[14] = target: T9, ELK4 (Homo sapiens, UniProt P28324-2 1-405)
T9 sequence: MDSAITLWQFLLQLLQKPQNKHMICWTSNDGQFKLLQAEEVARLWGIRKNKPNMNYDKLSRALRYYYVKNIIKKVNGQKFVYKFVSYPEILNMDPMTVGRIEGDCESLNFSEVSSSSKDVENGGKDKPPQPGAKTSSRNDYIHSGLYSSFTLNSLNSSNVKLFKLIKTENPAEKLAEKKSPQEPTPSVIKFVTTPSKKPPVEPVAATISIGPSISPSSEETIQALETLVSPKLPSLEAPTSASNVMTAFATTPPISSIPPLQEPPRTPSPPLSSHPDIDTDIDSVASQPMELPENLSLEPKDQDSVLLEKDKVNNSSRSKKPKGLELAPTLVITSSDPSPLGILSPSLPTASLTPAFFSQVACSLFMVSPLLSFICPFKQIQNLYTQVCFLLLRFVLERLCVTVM
Outline: as §1

[15] = target: T10, ELF3 (Homo sapiens, UniProt P78545 1-371)
T10 sequence: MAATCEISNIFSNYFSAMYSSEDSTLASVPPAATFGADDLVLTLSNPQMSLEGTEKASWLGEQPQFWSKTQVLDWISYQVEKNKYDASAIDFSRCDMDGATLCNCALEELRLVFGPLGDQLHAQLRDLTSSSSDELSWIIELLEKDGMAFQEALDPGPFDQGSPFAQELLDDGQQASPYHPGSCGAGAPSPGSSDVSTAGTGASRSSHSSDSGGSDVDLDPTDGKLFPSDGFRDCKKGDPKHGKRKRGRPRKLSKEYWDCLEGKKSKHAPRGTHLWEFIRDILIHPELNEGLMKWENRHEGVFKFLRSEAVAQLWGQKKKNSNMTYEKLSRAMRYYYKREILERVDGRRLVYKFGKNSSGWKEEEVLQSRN
Outline: as §1

[16] = target: CRX (Homo sapiens, UniProt O43186 1-299)
Outline: as §1

[17] = target: ETV1 (Homo sapiens, UniProt P50549 1-477)
Outline: as §1

[18] = target: T11, ETV2 (Homo sapiens, UniProt O00321 1-342)
T11 sequence: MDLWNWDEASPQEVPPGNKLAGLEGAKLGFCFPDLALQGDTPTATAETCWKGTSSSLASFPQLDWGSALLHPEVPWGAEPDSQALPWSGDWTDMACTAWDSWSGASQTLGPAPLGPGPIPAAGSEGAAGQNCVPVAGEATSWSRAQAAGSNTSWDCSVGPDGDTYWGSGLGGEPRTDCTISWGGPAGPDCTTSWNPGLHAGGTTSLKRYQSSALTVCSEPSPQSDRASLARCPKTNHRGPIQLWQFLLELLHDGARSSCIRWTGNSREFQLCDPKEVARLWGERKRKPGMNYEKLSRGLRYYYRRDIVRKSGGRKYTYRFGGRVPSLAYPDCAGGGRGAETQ
Outline: as §1

ELF1, sequence (P32519 whole entry): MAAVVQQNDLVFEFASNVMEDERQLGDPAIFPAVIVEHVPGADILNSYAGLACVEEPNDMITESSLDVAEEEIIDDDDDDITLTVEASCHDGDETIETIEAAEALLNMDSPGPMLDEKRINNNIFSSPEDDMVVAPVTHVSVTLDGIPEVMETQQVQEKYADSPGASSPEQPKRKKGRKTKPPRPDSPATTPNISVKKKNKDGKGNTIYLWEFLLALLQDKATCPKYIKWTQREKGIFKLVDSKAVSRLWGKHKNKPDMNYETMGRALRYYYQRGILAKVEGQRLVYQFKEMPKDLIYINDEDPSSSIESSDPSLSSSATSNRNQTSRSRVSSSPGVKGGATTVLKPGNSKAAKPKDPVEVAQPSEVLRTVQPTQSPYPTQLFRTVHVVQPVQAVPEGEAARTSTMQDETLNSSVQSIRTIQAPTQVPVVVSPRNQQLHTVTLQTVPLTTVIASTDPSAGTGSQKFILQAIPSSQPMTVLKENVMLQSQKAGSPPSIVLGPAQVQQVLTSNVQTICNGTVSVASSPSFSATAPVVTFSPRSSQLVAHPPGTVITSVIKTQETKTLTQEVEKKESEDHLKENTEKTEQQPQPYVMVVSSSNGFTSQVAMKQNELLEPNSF
SPIB, sequence (Q01892 whole entry): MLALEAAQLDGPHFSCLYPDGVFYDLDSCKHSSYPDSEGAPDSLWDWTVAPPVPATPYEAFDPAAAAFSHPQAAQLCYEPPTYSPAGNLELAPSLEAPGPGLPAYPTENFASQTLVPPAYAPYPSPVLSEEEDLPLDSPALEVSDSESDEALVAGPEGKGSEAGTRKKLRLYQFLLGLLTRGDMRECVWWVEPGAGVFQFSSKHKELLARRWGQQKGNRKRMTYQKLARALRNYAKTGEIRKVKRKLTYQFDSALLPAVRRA
ETV1, sequence (P50549 whole entry): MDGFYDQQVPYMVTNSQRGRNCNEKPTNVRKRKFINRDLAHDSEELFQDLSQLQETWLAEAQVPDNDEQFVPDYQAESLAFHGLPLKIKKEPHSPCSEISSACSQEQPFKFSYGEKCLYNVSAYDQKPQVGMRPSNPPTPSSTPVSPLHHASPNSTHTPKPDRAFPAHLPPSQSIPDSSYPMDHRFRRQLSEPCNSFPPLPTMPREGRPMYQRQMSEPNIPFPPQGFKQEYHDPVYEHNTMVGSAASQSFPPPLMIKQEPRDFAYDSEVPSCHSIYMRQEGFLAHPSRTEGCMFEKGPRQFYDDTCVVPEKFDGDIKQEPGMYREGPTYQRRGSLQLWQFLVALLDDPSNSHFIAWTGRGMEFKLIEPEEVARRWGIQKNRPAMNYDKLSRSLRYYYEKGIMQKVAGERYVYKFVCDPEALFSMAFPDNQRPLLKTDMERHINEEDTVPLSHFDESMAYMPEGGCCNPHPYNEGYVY
ELF4, sequence (Q99607 whole entry): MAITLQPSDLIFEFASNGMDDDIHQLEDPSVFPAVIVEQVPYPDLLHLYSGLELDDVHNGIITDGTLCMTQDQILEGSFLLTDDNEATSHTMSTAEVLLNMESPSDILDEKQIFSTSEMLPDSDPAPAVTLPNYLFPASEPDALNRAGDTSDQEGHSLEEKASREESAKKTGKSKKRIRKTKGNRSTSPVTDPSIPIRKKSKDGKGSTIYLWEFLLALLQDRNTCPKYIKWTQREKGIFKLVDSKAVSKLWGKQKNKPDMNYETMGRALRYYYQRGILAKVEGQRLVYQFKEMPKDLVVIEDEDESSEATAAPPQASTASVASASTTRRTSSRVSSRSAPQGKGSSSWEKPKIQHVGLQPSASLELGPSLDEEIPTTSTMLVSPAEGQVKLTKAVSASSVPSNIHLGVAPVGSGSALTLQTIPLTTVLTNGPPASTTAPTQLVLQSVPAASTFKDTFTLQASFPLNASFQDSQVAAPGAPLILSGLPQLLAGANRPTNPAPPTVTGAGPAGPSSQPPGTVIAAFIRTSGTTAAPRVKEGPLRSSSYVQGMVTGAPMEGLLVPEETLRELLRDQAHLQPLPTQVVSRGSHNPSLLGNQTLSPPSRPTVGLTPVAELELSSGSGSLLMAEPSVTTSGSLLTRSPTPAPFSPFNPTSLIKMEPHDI
ETV5, sequence (P41161 whole entry): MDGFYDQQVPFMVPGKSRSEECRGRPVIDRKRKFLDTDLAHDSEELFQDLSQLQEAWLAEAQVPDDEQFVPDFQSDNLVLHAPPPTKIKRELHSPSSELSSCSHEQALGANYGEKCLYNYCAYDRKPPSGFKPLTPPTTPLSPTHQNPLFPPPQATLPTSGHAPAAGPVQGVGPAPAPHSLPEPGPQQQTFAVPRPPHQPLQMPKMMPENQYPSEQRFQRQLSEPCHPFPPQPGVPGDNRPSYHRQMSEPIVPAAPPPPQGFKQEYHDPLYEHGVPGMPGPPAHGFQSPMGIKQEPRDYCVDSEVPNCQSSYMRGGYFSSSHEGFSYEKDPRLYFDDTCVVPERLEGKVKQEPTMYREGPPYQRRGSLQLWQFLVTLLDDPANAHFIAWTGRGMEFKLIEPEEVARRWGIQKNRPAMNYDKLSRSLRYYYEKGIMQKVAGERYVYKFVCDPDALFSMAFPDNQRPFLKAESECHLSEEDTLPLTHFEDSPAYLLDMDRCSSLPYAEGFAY
CRX, sequence (O43186 whole entry): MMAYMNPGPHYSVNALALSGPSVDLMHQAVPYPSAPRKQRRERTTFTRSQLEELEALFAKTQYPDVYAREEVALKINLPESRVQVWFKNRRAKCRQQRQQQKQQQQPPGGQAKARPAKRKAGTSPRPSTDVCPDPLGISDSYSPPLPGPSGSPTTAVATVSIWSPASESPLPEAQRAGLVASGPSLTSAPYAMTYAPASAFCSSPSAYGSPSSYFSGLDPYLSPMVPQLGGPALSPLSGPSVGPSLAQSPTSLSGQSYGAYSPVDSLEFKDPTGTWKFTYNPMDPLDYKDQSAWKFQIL

| Sequence | binding signal [1] | binding signal [2] | binding signal [3] | binding signal [4] | binding signal [5] | binding signal [6] | binding signal [7] | binding signal [8] | binding signal [9] | binding signal [10] | binding signal [11] | binding signal [12] | binding signal [13] | binding signal [14] | binding signal [15] | binding signal [16] | binding signal [17] | binding signal [18] |
| --- | --- | --- | --- | --- | --- | --- | --- | --- | --- | --- | --- | --- | --- | --- | --- | --- | --- | --- |
| CCCCGC | 1.12 fold enrichment (6-mer frequency, TF over GST control) | 1.19 fold enrichment (6-mer frequency, TF over GST control) | 1.2 fold enrichment (6-mer frequency, TF over GST control) | 1.19 fold enrichment (6-mer frequency, TF over GST control) | 1.27 fold enrichment (6-mer frequency, TF over GST control) | 1.26 fold enrichment (6-mer frequency, TF over GST control) | 1.11 fold enrichment (6-mer frequency, TF over GST control) | 1.19 fold enrichment (6-mer frequency, TF over GST control) | 1.06 fold enrichment (6-mer frequency, TF over GST control) | 1.14 fold enrichment (6-mer frequency, TF over GST control) | 1.18 fold enrichment (6-mer frequency, TF over GST control) | 1.34 fold enrichment (6-mer frequency, TF over GST control) | 1.24 fold enrichment (6-mer frequency, TF over GST control) | 1.36 fold enrichment (6-mer frequency, TF over GST control) | 1.29 fold enrichment (6-mer frequency, TF over GST control) | 1.01 fold enrichment (6-mer frequency, TF over GST control) | 1.17 fold enrichment (6-mer frequency, TF over GST control) | – |
| CCCATG | 1.06 fold enrichment (6-mer frequency, TF over GST control) | 1 fold enrichment (6-mer frequency, TF over GST control) | 1.22 fold enrichment (6-mer frequency, TF over GST control) | 1.19 fold enrichment (6-mer frequency, TF over GST control) | 1.15 fold enrichment (6-mer frequency, TF over GST control) | 1.11 fold enrichment (6-mer frequency, TF over GST control) | 1.14 fold enrichment (6-mer frequency, TF over GST control) | 1.15 fold enrichment (6-mer frequency, TF over GST control) | 1.13 fold enrichment (6-mer frequency, TF over GST control) | 1.06 fold enrichment (6-mer frequency, TF over GST control) | 1.09 fold enrichment (6-mer frequency, TF over GST control) | 1.02 fold enrichment (6-mer frequency, TF over GST control) | 1.12 fold enrichment (6-mer frequency, TF over GST control) | 1.18 fold enrichment (6-mer frequency, TF over GST control) | – | – | 1.01 fold enrichment (6-mer frequency, TF over GST control) | 1.02 fold enrichment (6-mer frequency, TF over GST control) |
